Assay results reported in the supplement of paper PMC6555819.

Legend:
Assay in all cases: PBM binding z-score (relative to random genomic background probes); higher = stronger binding; sequences stand for … in GC…GCGATTGACAGCGTAGAATGAAGG
[1] = test system: PPARg:RXRa DBDmut IVT, anti-RXR (DBD mutation: RXRa K156A/R161A, NR concentration 270 nM, RXRa partner concentration 90 nM)
Procedure, shortened: (§1)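 Binding z-scores were set against random background probes. The data came from custom Agilent 4×180K protein-binding microarrays carrying double-stranded probes with 34-nt variable regions, incubated 1 h with ligand-free nuclear receptor dimers. Partner-specific antibodies detected binding, and scanned fluorescence was regression-normalized.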

[2] = test system: PPARg:RXRa IVT, anti-PPARg (NR concentration 270 nM, RXRa partner concentration 90 nM)
Procedure, shortened: as §1

[3] = test system: PPARg DBDmut:RXRa IVT, anti-PPARg (DBD mutation: PPARg1 K132A/R137A, NR concentration 270 nM, RXRa partner concentration 90 nM)
Procedure, shortened: as §1

[4] = test system: PPARg DBDmut IVT, anti-PPARg (DBD mutation: PPARg1 K132A/R137A, NR concentration 270 nM)
Procedure, shortened: as §1

[5] = test system: PPARg homodimer (NR concentration 180 nM)
Procedure, shortened: as §1

[6] = test system: PXR:RXRa (NR concentration 270 nM, RXRa partner concentration 90 nM)
Procedure, shortened: as §1

[7] = test system: PXR homodimer (NR concentration 270 nM)
Procedure, shortened: as §1

[8] = test system: RARa:RXR (NR concentration 270 nM, RXRa partner concentration 90 nM)
Procedure, shortened: as §1

[9] = test system: RARa homodimer (NR concentration 270 nM)
Procedure, shortened: as §1

[10] = test system: RARb:RXRa (NR concentration 270 nM, RXRa partner concentration 90 nM)
Procedure, shortened: as §1

Row | Sequence | PBM binding z-score [1] | PBM binding z-score [2] | PBM binding z-score [3] | PBM binding z-score [4] | PBM binding z-score [5] | PBM binding z-score [6] | PBM binding z-score [7] | PBM binding z-score [8] | PBM binding z-score [9] | PBM binding z-score [10]
1 | CCTACTGGGCCATTCAGAGATCATTGATCATATG | 4.48 | 3.51 | 0.0285 | 0.282 | -0.3 | -0.546 | -0.622 | -0.523 | 0.13 | 0.0331
2 | TCTTGTAGATCAAAGGTTAATAAAGCCGAAGCCT | 2.46 | 3.56 | 0.977 | 1.2 | 1.25 | 1.62 | 0.19 | 2.43 | 1.02 | 1.64
3 | GGACCAAGGTGAATAGGTCGTTGATGAGTAGGCG | 1.58 | 2.18 | -0.0535 | -0.223 | 1.34 | 0.838 | 0.241 | 1.74 | 0.177 | 2.06
4 | CAGACAGGGTCAGCTAGGCCAGAGTAGGGACGGC | 0.343 | 1.7 | -0.372 | -0.169 | 1.26 | 1.72 | -0.203 | 2.83 | -0.174 | 3.84
5 | AGAATGAGGTTATTAAGAGCAGGGAATTGCGGTC | 2.93 | 2.39 | 0.24 | -0.178 | 0.998 | 1.08 | 0.932 | 1.42 | 0.134 | 1.47
6 | CGTTCAAGGTCAATGCTAGGTCAGTGAAAGCATT | 4.31 | 4.8 | 0.872 | 0.0991 | 7.93 | 5.3 | 1.78 | 6.62 | 2.61 | 5.22
7 | TCATATAGTTAAACAGGTGAAAGTCCGTAAGTTA | 2.65 | 1.54 | 1.36 | 1.6 | 1.34 | 0.848 | 0.543 | 1.2 | 1.91 | 0.698
8 | CCTACTGGCCCAAAGGTCATTGATTCCAATGCTC | 0.578 | 3.61 | -0.204 | -0.16 | 2.07 | 5 | 0.894 | 4.8 | 1.12 | 4.44
9 | GCATAGAGGTAATACAAGGTGAAAGTCCGATTGT | 1.06 | 1.35 | 0.658 | 0.616 | 0.00249 | 1.03 | -0.217 | 1.18 | 0.413 | 0.751
10 | ATCTCTACGTAACCAAGTTCAGTGAATGCCGAAC | -0.22 | 0.0113 | 0.854 | 0.806 | 0.739 | 1.29 | 1.4 | 0.427 | 0.401 | 0.836
11 | CCGACTGGGGCAAAGGTTACCATACTCAGTACGA | 4.37 | 6 | 0.389 | -0.153 | 1.16 | 2.32 | -0.304 | 3.94 | 0.0257 | 2.4
12 | TCTATCAGTTGAAGGGCAACCGACGAGTCCGTTT | 2.02 | 0.545 | -0.244 | 0.0205 | 0.44 | 0.571 | 0.541 | 0.596 | 0.00832 | 1.63
